Bioassay records (PubChem)
Compounds with a hit are over-represented: about 5.4% of the library has one in this group of screens.
Gal4-VP16 FLuc = inhibits Gal4-VP16 luciferase reporter, ROR gamma counter-screen | Drosophila S2 Gal4-VP16 UAS-luciferase, luminescence, 20 h | Potency, µM (series often up to 53.6 µM), for inactives: at the top dose activity, negative = inhibition, usual class: inhibitors | 310,000 compounds, 3.5% hits | AID 2546;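 further: Gal4-VP16 expression switched on by copper sulfate through the metallothionein promoter; potency means the concentration at half of the fitted maximal effect; on the % scale 0 is the no-effect control and ±100 the full control effect; nearly all actives have a fitted effect of over 50% in size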
Six1-Eya2 inh = inhibitors of human Six1/Eya2 interaction; Q15475+O00167; AlphaScreen GST-Six1/His-Eya2 binding, biochemical; stronger effect = lower value; activity change, % (no concentration beside the values); 360,000 compounds, 0.56% hits; AID 651725; in the data active means activity change below about -65%; inconclusive means mostly about -30% to -63%; further: on the % scale 0 is the no-effect control and ±100 the full control effect
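Compounds are tested against tagged Six1 and Eya2 proteins bridged by glutathione donor and nickel acceptor beads; after a one-hour incubation at 37 °C without light, AlphaScreen emission is recorded.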
CtBP-E1A blk = blocks the CtBP interaction with E1A; 340,000 compounds, 0.49% hits; activity change, % (concentration not given with the values); AlphaScreen GST-E1A/His-CtBP binding, 1536-well; stronger effect = lower value; in the data active means activity change below about -65%; inconclusive means mostly about -30% to -63%; further: on the % scale 0 is the no-effect control and ±100 the full control effect
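Protein mix (5X: 125 nM each GST-E1A, His-CtBP) was incubated with pinned compound 2 h at 37 deg C in dark, in 50 mM Tris pH 8.0 buffer with 300 mM NaCl. Glutathione donor and nickel acceptor beads followed; AlphaScreen signal read after 1 h.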
RORg inh = blocks mouse ROR gamma transcriptional activity; 310,000 compounds, 5.4% hits; P51450; Drosophila S2 Gal4-RORgamma UAS-luciferase reporter, 20 h; AID 2551; Potency, µM (series often up to 53.6 µM), for inactives: top-dose activity change, negative = inhibition, actives largely listed as inhibitors; further: potency means the concentration at half of the fitted maximal effect; on the % scale 0 is the no-effect control and ±100 the full control effect; nearly all actives have a fitted effect of over 60% in size
Target sequence (P51450 whole entry, looked up, the tested form may be a part): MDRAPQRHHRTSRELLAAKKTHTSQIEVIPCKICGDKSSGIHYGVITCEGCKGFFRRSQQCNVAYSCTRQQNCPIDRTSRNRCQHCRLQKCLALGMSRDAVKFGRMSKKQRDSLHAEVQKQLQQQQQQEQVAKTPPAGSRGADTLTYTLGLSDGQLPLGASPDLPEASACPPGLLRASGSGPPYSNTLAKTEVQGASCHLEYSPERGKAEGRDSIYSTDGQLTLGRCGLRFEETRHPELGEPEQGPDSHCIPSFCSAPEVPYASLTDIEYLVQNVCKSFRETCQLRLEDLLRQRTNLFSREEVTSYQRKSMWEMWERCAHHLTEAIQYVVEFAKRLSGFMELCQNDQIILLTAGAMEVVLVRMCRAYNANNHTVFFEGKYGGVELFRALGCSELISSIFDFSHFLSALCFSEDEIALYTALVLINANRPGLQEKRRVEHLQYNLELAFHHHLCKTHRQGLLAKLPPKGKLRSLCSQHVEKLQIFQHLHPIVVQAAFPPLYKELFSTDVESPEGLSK
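Compounds are pin-transferred onto Drosophila Schneider cells expressing a copper-inducible Gal4–ROR gamma transactivation domain fusion. After 1 hr, copper sulfate is added to 700 uM final; luciferase is read 20 hr later.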
p53 reactivation = mutant p53 re-activation in reporter cells. H1299 p53-A138V BP100-luciferase reporter, luminescence, 24 h. Potency, µM (series often up to 92.2 µM), for the others: at the highest dose activity change, positive = activation, most hits filed as activators. 320,000 compounds, 0.063% hits. AID 504706; further: potency means the concentration at half of the fitted maximal effect; % of control where 0% means no effect; nearly all actives have a fitted effect of over 45% in size
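H1299 (p53-null), stable ts p53-A138V + BP100-Luc; 1000 cells/well, Opti-MEM/10% FBS; cpd 4 pt, 1:5; 24 h, 37 deg C, 5% CO2; detection reagent 10 min RT; luminescence.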
An asterisk follows results filed as active; ? = inconclusive; . = no result given. Unless noted, the call rests on the fitted dose curve; in most records, active means well fitted curve in the direction sought with a large enough effect; inconclusive means small, poorly fitted or top-dose-only effect, or another doubt; inactive means no such curve, though single readings can be large; an effect the other way counts as inactive or inconclusive.

SMILES	Gal4-VP16 FLuc	Six1-Eya2 inh	CtBP-E1A blk	RORg inh	p53 reactivation
C[C@@H]1CN([C@@H](C)CO)C(=O)CCCn2nncc2CO[C@H]1CN(C)S(=O)(=O)c1ccccc1F	.	4	-18	.	.
CCO[C@H]1OC(C(=O)NCc2nc3ccccc3[nH]2)=C[C@@H](c2ccc3c(c2)OCO3)[C@@H]1CCCO	.	-2	3	.	.
O=C(Nc1nccs1)c1cc(Cl)nc2ccccc12	?	-19	-5	18µM*	-3%
COc1ccc(NC(=O)CSc2nnc(COc3ccccc3)n2Cc2ccco2)cc1OC	11µM*	-6	0	-40%	-3%
CC1(c2ccc3ccccc3c2)NC(=O)N(CC(=O)Nc2cccc(S(=O)(=O)N3CCOCC3)c2)C1=O (configuration not stated)	4%	-7	6	8%	4%
O=C(CN1C(=O)NC2(CCc3ccccc32)C1=O)Nc1ccc(Cl)cc1F (configuration not stated)	.	8	2	.	.
O=C(CCC1CCCN(C(=O)c2ccccc2Cl)C1)N1CCN(c2ccccn2)CC1 (configuration not stated)	-8%	2	2	-1%	-6%
N/C(=N\OCc1ccc([N+](=O)[O-])cc1)c1ccccn1	2.5µM*	-18	4	1.6µM*	-8%
CCC(=O)NC(c1cccs1)c1ccc2cccnc2c1O (configuration not stated)	1.1µM*	-93*	.	0.5µM*	6%
O=C(NNC(=O)C12CC3CC(CC(C3)C1)C2)c1cnccn1	?	-4	1	?	27%
Cc1cc(C(=O)N/N=C/c2ccc([N+](=O)[O-])s2)c2ccccc2n1	3.5µM*	-10	-21	5.6µM*	?
Clc1ccc(CCNc2ncnc3nc[nH]c23)cc1	11µM*	3	3	-22%	15%
CCC[C@@H]1C[C@@]1(CCC)C(NC(=O)c1ccccc1)c1cccc(Cl)c1 (some centres not stated)	-2%	.	.	-9%	.
Brc1cc2c(cc1/C=N/Nc1nc3ccccc3s1)OCO2	?	-1	4	4.5µM*	13%
Nc1c(-c2ccccn2)cnn1-c1nc(-c2ccc(F)cc2)cs1	-14%	0	24	5µM*	11%
CCC(=O)Nc1cccc(-n2nnnc2SCC(=O)N2CCCCC2)c1	-4%	22	27	11%	11%
Brc1ccccc1/C=N/Nc1ccccn1	-2%	2	-22	?	9%
Cc1cccc2sc(NNC(=O)C3=COCCO3)nc12	13µM*	1	23	2.2µM*	-1%
Cc1ccc(-n2c(C)cc(/C=N/NC(=O)c3ccncc3)c2C)c(C)c1	-6%	-9	-20	19%	0%
Cc1nc(C(=O)NNC(=O)c2c(-c3c(Cl)cccc3Cl)noc2C)cs1	8.9µM*	6	0	2.8µM*	19%
CCn1c(=S)[nH]c2nc3c(cc2c1=O)CCCC3	?	-1	-2	1.6µM*	-3%
CC(=O)Nc1ccc(C(=O)CN2C(=O)CSC2=O)cc1	3%	1	0	9%	8%
C[C@H](CO)N1C[C@H](C)[C@@H](CN(C)C(=O)CC2CC2)Oc2cc(Br)ccc2S1(=O)=O	.	9	4	.	.
CC(=O)NCCNc1ccnc(-c2ccccc2C(F)(F)F)n1	-1%	.	.	1%	.
CC(=O)C(/C=N/c1cc(-c2ccc(C)cc2)nn1-c1ccccc1)=C(\C)O	22µM*	-8	-18	?	?
SMILES	Gal4-VP16 FLuc	Six1-Eya2 inh	CtBP-E1A blk	RORg inh	p53 reactivation
CC(=O)c1ccc2c(c1)C1C=CCC1C(C(=O)O)N2 (configuration not stated)	-4%	-68*	?	5%	-5%
CCn1c2ccccc2c2cc([N+](=O)[O-])ccc21	-2%	-4	-24	-15%	4%
COc1ccc2c(-c3ccccc3)cc(SCC(=O)NC3CCS(=O)(=O)C3)nc2c1 (configuration not stated)	-6%	-5	-5	11µM*	-20%
CC1CN(C(=O)c2cccc(Oc3ccccc3)c2)CC(C)O1 (configuration not stated)	.	-1	-4	.	.
CCOc1cc(NC(=S)NCC2CCCO2)c(OCC)cc1NC(=O)c1ccccc1C (configuration not stated)	?	-18	-14	10µM*	13%
CCSc1nnc(NC(=O)c2cccc(S(=O)(=O)N(C)c3ccc(C)cc3)c2)s1	?	0	1	16µM*	-2%
C=C[C@](C)(O)CCC1C(=C)CC(OC(C)=O)C2C(C)(C)CCCC12C (some centres not stated)	-17%	.	.	1.1µM*	.
C[C@H]1CN([C@@H](C)CO)S(=O)(=O)c2ccc(Br)cc2O[C@H]1CN(C)C(=O)C1CCC1	.	10	-5	.	.
COc1ccc(-c2nc3ccccn3c2NCc2ccc3c(c2)OCO3)cc1	-23%	-18	-3	?	22%
O=C(Nc1ccn(CCOC(=O)c2ccccc2)c(=O)n1)c1ccccc1	.	1	6	.	.
Cn1cccc1-c1nc2ccccc2[nH]1	-4%	-3	3	-4%	12%
COc1cc(OC)cc(C(=O)Nc2nc(-c3ccccc3)c(-c3ccccc3)o2)c1	2.8µM*	4	12	1.4µM*	-12%
Cc1nc(NC(=O)C2CC2)sc1C(=O)Nc1ccccc1	15%	-6	2	?	29%
O=C(CCNC(=O)c1ccccc1Cl)Nc1ccncc1	-4%	2	3	0%	3%
O=C(NCc1cc([N+](=O)[O-])ccc1O)c1cccc(NS(=O)(=O)c2ccccc2)c1	13µM*	-83*	-89*	11µM*	-5%
O=C(Nc1ccc2c(c1)[C@@H]1C[C@@H](CC(=O)N3CCOCC3)O[C@@H](CO)[C@@H]1O2)NC1CCCC1	.	2	5	.	.
O=C(CSC1=NNC(c2ccccn2)S1)Nc1cccc(Cl)c1 (configuration not stated)	13µM*	-89*	-96*	3.5µM*	14%
CCOc1cc(NC(=S)NCC2CCCO2)c(OCC)cc1NC(=O)c1ccc(OC)cc1 (configuration not stated)	10µM*	-1	5	11µM*	-1%
O=C1C2CC=CCC2C(=O)N1c1ccc(NCCc2ccc(O)cc2)c([N+](=O)[O-])c1 (configuration not stated)	?	?	?	-42%	6%
CC1(C(=O)NC(=S)N(CCC#N)c2ccccc2)CC1(Cl)Cl (configuration not stated)	?	3	16	13µM*	-5%
CCOC(=O)C1=NN(C(=O)c2ccc(OC)cc2)C(O)(c2ccc(Cl)cc2)C1 (configuration not stated)	?	-5	-2	10µM*	-8%
S=C(NCCc1ccccc1)NC1CC1	?	-13	5	4.5µM*	23%
CCOC(=O)CNC(=O)N(CCOC)CC1CCCN(C2Cc3ccccc3C2)C1 (configuration not stated)	11%	5	7	-3%	.
Cc1ccc(NC(=O)n2ncc3c(C)cccc32)c(C)c1	?	14	-17	-36%	?
COc1c(O)ccc(/C=N/NC(=O)c2ccc3c(c2)OCCO3)c1[N+](=O)[O-]	1.6µM*	-1	-8	1.1µM*	18%
C=CCc1c(C)nc(SC)nc1Nc1ccc(C)cc1	3%	2	11	10µM*	-7%
CN1CCN(C(=S)NC(=O)/C=C/c2ccccc2Cl)CC1	?	10	24	2.5µM*	-2%
